# Test results as given in publication PMC7862700, “An all-to-all approach to the identification of sequence-specific readers for epigenetic DNA modifications on cytosine”.
# What was measured:
# Assay in all cases: DAPPL (digital affinity profiling via proximity ligation, sequencing); 10 mM Tris-HCl pH 7.5, 50 mM NaCl, 1 mM DTT, 4% glycerol, room temperature, 30 min; GST-TFs on glutathione beads, 16-mer random dsDNA library, 0.1% formaldehyde crosslink after washing; high values mean tight binding
# FEV = target: T1, FEV (Homo sapiens, UniProt Q99581 1-238); conditions: protein: recombinant; tags: N-terminal GST; dsDNA, one strand shown
# T1 sequence: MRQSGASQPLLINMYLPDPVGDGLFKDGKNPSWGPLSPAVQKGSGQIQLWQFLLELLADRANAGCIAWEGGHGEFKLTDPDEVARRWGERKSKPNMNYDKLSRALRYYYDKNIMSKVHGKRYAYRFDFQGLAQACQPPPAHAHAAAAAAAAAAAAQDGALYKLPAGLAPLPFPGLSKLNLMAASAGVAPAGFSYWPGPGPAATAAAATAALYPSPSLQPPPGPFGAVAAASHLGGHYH
# In short: (§1)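 Sequencing on an Illumina NextSeq500 followed washing, crosslinking with 0.1% formaldehyde, proximity ligation (BsaI/T4 ligase, 1 h, 37 °C) and PCR amplification of pools that had been incubated for 30 min at room temperature with 200 nmole of a random double-stranded 16-mer DNA library in Tris/NaCl/DTT/glycerol buffer. Each pool held DNA-barcoded human transcription factors, expressed in yeast as GST fusions and captured on glutathione beads, plus a tag-only sample. Binding signal is a hexamer's read frequency for a factor divided by its frequency in the tag-only sample.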
# ETV5 = ETV5 (Homo sapiens, UniProt P41161 1-510); conditions: protein: recombinant; tags: N-terminal GST; dsDNA, one strand shown
# Sequence of ETV5 (P41161 whole entry): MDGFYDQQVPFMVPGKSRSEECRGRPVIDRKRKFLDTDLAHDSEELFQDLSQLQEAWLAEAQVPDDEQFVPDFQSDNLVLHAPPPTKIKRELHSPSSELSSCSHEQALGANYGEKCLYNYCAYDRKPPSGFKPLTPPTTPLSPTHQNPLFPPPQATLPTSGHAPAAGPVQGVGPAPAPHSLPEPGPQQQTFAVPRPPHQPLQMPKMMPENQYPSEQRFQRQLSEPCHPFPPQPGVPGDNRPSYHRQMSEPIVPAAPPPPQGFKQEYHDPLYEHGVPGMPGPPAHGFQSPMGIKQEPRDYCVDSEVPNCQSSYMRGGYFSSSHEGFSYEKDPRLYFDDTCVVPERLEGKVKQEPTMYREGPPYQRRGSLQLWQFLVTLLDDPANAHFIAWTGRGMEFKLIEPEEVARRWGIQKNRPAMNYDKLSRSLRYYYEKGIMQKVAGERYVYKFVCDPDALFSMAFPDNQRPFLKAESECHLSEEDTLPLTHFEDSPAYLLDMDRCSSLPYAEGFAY
# In short: as §1
# HSF1 = HSF1 (Homo sapiens, UniProt Q00613 1-529); conditions: protein: recombinant; tags: N-terminal GST; chain copies: 3; dsDNA, one strand shown
# Sequence of HSF1 (Q00613 whole entry): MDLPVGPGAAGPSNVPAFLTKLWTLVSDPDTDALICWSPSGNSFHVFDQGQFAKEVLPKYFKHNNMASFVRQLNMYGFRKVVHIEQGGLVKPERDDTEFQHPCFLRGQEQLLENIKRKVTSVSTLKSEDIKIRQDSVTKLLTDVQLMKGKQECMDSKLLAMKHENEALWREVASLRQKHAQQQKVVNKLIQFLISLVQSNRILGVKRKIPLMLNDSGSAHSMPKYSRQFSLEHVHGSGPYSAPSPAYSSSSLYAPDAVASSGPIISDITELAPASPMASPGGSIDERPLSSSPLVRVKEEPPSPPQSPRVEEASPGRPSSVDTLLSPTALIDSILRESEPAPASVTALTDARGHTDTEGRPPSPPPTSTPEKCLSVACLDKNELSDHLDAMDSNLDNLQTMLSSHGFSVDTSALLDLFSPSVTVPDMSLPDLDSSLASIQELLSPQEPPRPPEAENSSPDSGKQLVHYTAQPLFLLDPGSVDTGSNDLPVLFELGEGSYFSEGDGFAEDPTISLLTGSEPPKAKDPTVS
# In short: as §1
# SPIC = target: T2, SPIC (Homo sapiens, UniProt Q8N5J4 1-248); conditions: protein: recombinant; tags: N-terminal GST; dsDNA, one strand shown
# T2 sequence: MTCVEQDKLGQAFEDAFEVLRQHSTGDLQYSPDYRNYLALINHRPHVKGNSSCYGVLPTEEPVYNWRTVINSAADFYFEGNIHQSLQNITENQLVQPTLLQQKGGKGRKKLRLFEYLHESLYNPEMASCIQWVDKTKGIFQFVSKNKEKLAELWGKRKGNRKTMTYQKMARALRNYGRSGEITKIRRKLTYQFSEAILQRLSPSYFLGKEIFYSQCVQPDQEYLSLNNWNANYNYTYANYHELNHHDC
# In short: as §1
# ELF4 = ELF4 (Homo sapiens, UniProt Q99607 1-663); conditions: protein: recombinant; tags: N-terminal GST; dsDNA, one strand shown
# Sequence of ELF4 (Q99607 whole entry): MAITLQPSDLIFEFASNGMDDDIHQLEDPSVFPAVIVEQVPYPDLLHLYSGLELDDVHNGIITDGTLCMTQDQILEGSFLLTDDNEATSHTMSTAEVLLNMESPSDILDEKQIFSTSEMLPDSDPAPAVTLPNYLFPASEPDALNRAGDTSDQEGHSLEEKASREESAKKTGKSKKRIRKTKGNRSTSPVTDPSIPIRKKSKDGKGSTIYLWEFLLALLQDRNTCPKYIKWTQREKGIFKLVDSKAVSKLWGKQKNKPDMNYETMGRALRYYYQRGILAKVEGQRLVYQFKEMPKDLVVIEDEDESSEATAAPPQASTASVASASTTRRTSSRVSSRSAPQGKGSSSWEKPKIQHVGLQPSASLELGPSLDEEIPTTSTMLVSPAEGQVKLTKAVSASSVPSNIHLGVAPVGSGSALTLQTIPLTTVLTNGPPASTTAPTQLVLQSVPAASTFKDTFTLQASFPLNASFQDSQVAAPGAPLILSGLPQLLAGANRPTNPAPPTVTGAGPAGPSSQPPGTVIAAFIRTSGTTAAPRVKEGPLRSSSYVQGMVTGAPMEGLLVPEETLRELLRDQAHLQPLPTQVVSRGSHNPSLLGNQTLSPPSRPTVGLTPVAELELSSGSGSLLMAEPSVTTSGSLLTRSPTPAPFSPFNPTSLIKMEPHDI
# In short: as §1
# ELK4 = target: T3, ELK4 (Homo sapiens, UniProt P28324-2 1-405); conditions: protein: recombinant; tags: N-terminal GST; dsDNA, one strand shown
# T3 sequence: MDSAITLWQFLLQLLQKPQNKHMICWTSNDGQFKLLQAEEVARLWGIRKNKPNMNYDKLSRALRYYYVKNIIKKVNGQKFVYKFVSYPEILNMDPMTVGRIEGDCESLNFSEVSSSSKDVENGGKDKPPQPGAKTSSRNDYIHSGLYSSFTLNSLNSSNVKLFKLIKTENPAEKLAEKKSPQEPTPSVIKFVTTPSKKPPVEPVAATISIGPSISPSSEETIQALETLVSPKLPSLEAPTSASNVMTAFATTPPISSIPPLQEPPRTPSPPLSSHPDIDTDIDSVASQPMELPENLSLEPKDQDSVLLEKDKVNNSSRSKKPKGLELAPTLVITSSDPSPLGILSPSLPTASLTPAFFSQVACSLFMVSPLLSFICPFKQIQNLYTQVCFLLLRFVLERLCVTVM
# In short: as §1
# ETV2 = target: T4, ETV2 (Homo sapiens, UniProt O00321 1-342); conditions: protein: recombinant; tags: N-terminal GST; dsDNA, one strand shown
# T4 sequence: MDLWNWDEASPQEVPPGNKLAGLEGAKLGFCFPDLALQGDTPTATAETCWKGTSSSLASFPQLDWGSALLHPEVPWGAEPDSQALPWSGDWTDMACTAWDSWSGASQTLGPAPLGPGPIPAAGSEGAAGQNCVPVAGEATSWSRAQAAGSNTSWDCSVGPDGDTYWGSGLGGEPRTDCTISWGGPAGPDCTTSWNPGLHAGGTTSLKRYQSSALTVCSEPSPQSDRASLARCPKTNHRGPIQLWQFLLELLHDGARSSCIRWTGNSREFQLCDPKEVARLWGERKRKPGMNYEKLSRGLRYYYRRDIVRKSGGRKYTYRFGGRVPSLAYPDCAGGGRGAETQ
# In short: as §1
# ELF3 = target: T5, ELF3 (Homo sapiens, UniProt P78545 1-371); conditions: protein: recombinant; tags: N-terminal GST; dsDNA, one strand shown
# T5 sequence: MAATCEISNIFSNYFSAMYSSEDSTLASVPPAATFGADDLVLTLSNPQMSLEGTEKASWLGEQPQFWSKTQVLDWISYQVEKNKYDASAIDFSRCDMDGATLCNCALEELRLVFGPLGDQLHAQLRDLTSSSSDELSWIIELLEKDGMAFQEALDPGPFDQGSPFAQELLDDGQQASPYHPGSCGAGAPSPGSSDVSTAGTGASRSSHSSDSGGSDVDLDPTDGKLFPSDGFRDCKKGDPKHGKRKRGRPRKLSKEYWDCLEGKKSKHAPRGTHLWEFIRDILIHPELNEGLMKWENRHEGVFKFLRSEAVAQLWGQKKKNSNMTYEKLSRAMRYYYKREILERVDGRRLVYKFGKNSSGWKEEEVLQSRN
# In short: as §1
# CRX = CRX (Homo sapiens, UniProt O43186 1-299); conditions: protein: recombinant; tags: N-terminal GST; dsDNA, one strand shown
# Sequence of CRX (O43186 whole entry): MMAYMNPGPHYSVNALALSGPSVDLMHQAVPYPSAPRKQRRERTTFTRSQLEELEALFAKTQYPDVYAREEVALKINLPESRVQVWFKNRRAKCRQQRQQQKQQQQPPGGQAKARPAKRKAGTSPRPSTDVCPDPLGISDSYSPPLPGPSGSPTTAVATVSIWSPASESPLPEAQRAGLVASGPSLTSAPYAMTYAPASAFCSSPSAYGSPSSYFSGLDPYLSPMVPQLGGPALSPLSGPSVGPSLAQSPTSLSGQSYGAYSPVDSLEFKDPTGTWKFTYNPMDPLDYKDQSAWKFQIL
# In short: as §1
# ETV1 = ETV1 (Homo sapiens, UniProt P50549 1-477); conditions: protein: recombinant; tags: N-terminal GST; dsDNA, one strand shown
# Sequence of ETV1 (P50549 whole entry): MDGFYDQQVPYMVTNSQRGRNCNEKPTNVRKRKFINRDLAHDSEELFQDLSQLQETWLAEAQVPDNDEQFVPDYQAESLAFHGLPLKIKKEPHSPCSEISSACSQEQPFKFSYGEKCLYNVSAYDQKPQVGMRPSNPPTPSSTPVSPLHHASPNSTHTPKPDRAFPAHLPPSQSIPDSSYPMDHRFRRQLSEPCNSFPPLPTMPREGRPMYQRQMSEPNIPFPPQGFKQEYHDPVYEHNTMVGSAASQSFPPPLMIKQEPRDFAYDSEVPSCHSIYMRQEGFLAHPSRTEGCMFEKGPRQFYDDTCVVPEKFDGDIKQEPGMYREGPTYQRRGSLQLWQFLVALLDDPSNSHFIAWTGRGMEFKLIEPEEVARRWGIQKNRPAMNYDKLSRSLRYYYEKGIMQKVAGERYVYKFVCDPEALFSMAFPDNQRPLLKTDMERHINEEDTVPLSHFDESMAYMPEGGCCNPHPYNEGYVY
# In short: as §1
sequence,measurement,setting,value
ACCCTA,binding signal,FEV,"1.22 fold enrichment (6-mer frequency, TF over GST control)"
same,binding signal,ETV5,"1.21 fold enrichment (6-mer frequency, TF over GST control)"
same,binding signal,HSF1,"1.18 fold enrichment (6-mer frequency, TF over GST control)"
same,binding signal,SPIC,"1.19 fold enrichment (6-mer frequency, TF over GST control)"
same,binding signal,ELF4,"1.26 fold enrichment (6-mer frequency, TF over GST control)"
same,binding signal,ELK4,"1.24 fold enrichment (6-mer frequency, TF over GST control)"
same,binding signal,ETV2,"1.27 fold enrichment (6-mer frequency, TF over GST control)"
same,binding signal,ELF3,"1.23 fold enrichment (6-mer frequency, TF over GST control)"
same,binding signal,CRX,"1.29 fold enrichment (6-mer frequency, TF over GST control)"
same,binding signal,ETV1,"1.45 fold enrichment (6-mer frequency, TF over GST control)"
